Our source for the outcome values is PubChem BioAssay AID1985 (Southern Research Specialized Biocontainment Screening …, 2009).

Screen size: about 2,300 compounds; about 1,000 (43%) were called active. No rule for the calls is given here. The set was probably picked from earlier hits. The list shows a part of the results. Entries with a potency or affinity are not part of this list.

The assay can be described thus: modified counter assay using GFP fluorescence, PhoP regulon inhibitor project, dose response (AID 1985). Conditions: S. Typhi, 4 h; series mostly up to 150 µM.
As for `CCCC1=C(C(=O)OCC)C(c2ccc(O)cc2)n2ncnc2N1` (stereo not given), the compound was called inactive. As for `O=C(CCc1nc2ccccc2s1)NC1CCOC1=O` (stereo not given), the entry is “inactive”; as for `COc1ccc(CCNC(=O)CSc2ccc(-c3ccncc3)nn2)cc1`, “inactive”. As for `COC(=O)c1ccc(NC(=O)CO/N=C2\CCCc3nonc32)cc1`, the entry is “inactive”. For `Cc1ccc2cc(-c3noc(C4CCCO4)n3)c(=O)[nH]c2c1` (stereo not given), the compound was classed as inactive.

Take `CC(C)c1ccc2oc(=O)cc(CN3CCN(c4ccc(F)cc4)CC3)c2c1`: the outcome was inactive. Regarding `Cc1ccc(NC(=O)COc2ccccc2CNC(C)(C)CC(C)(C)C)cc1`, the outcome was inactive.

As to `Cc1ccc(NC(=O)Cc2ccc(F)cc2)cc1`, the compound was called inactive.

In the case of `c1ccc2c(c1)C(=NC1CCCCC1)NC2=NC1CCCCC1`, the call was inactive. As for `Cc1cc(N2CCCCC2)c(F)cc1[N+](=O)[O-]`, the entry is “inactive”.

As to `Cc1nn(-c2cc(N3CCNCC3)ccc2[N+](=O)[O-])c(=O)c2ccccc12`, the result was inactive. As for `CCN(CC(=O)Nc1ccc(C(=O)OC)cc1)C1CCCCC1`, the entry is “inactive”; as for `Cc1ccc(N2C(=O)[C@@H]3[C@H](C2=O)[C@H]2C=CC=NN2[C@@H]3C(=O)Nc2ccc(Cl)cc2)cc1`, “inactive”; as for `COC(=O)c1cccc(C(=O)N2CCCC(CCC(=O)N(C)CCc3ccccn3)C2)c1` (stereo not given), “inactive”. As for `C[C@@H](CO)NC(=O)c1ccc2c3n(nc2c1)-c1ccc(Cl)cc1CO3`, the entry is “inactive”; as for `Clc1ccc2c(NCc3ccccn3)ccnc2c1`, “inactive”. As for `CCCCCc1nc2c(c3c1CCCC3)CCCC2`, the entry is “inactive”. For `N=C1c2ccccc2CN1c1ncccn1`, the compound was classed as inactive.

With `CCCN1CCC(NCc2cn(C)nc2-c2ccc(Oc3ccccc3)cc2)CC1`, the call was inactive. Consider `CN(C)CCCNC(=O)c1ccc(-c2nc(-c3ccc(Cl)cc3)cs2)cc1`, for which the result was inactive. The entry for `CN(C)CCNC(=O)/C(=C/c1ccc(-c2ccc(Cl)cc2)o1)NC(=O)c1ccccc1` is “inactive”; for `O=C(N/N=C/c1ccc(-c2ccc(Br)cc2)o1)c1ccc2c(c1)OCO2` it is “inactive”; for `CCOC(=O)COn1c(=O)c(-c2cccs2)[n+]([O-])c2ccccc21` it is “inactive”.

As to `O=C(O)C1CCCCC1C(=O)NCCc1ccncc1` (stereo not given), the compound was classed as inactive.

For `C#CCOCCOCCOCCNc1nc(N2CCN(C(=O)CCCCCCCCCCNC(=O)[C@@H](CCSC)n3cc(CCO)nn3)CC2)nc(N2CCN(C(=O)CCCCCCCCCCNC(=O)[C@H]([C@@H](C)CC)n3cc(CCCCN=C(N)N)nn3)CC2)n1`, the result was inactive.

In the case of `Cn1c(=O)c2c(nc(Br)n2CCSc2nc3ccccc3o2)n(C)c1=O`, the result was inactive. The entry for `CC(=O)c1cccc(CN2CCN(C3CCCC3)C(CCO)C2)c1` (stereo not given) is “inactive”; for `Cc1ccc(S(=O)(=O)NC(C)(C)CSc2nnc(N)s2)cc1` it is “inactive”. As for `CCc1ccccc1NC(=S)N(Cc1cccc(C)c1)c1cccnc1`, the entry is “inactive”; as for `CN1CCN(C(=O)c2cc(-c3cccc(Cl)c3)on2)CC1`, “inactive”; as for `CC1(C)CC(N2CCN(C(c3ccccc3)c3ccccc3)CC2)=CC(=[N+]2CCCCC2)C1`, “inactive”. Consider `CCn1c(-c2cccc(Br)c2)n[nH]c1=S`, for which the compound was classed as inactive. As for `CC(=O)c1sc2nc(=O)c(C)nn2c1C`, the entry is “inactive”; as for `Cc1ccc(C(=O)N2C(=S)C(c3ccc(F)cc3)=NC23CCN(C)CC3)cc1`, “inactive”.

Regarding `COc1ccc(N=Cc2c(O)n(CC3CCCO3)c(=O)[nH]c2=O)cc1` (stereo not given), the outcome was inactive. As to `CC(=O)c1c(C)nc(-c2cccc([N+](=O)[O-])c2)n1O`, the compound was classed as inactive. As for `COc1cc(C)nc(N2CCCC(C(=O)NCC(C)C)C2)n1` (stereo not given), the entry is “inactive”; as for `O=C(C[n+]1cc(-c2ccc(Cl)cc2)n2c1CCC2)N1c2ccccc2Sc2ccccc21`, “inactive”; as for `CCOC(=O)C1CCCN(C/C(O)=C(\C#N)c2nc(-c3ccccc3)cs2)C1` (stereo not given), “inactive”. As for `O=C(O)c1csc(-c2ccc(Cl)cc2)n1`, the outcome was inactive.

As for `Cc1ccc(-c2csc(NC(=O)C[n+]3cc(-c4ccccc4)n4c3CCC4)n2)cc1`, the compound was called inactive.

`CC(=O)N(CCC1(c2ccc(C)cc2)CCOC(C(C)C)C1)Cc1ccco1` (stereo not given): the compound was classed as inactive. The entry for `Cc1cccc(/C(N)=N/OC(=O)N2CCOCC2)c1` is “inactive”. The entry for `CCOC(=O)C1CCN(Cc2nc(-c3ccc(OC)c(OC)c3)no2)CC1` is “inactive”.

On to `CC(=O)c1ccc(NC(=O)CN2CCCCCC2)cc1`, for which the outcome was inactive.

In the case of `O=C(Cn1[nH]c(=O)c2ccccc2c1=O)Nc1ccc(-c2nnc3n2CCCCC3)cc1`, the outcome was inactive. Regarding `COC(=O)c1ccc(CSc2ccc3nnc(-c4ccc(OC)c(OC)c4)n3n2)o1`, the outcome was inactive. Regarding `COc1ccc(S(=O)(=O)NCCSCc2ccco2)cc1Cl`, the result was inactive.

`CCN1CCCC1Cn1cnc2c([nH]c3ccc(Cl)cc32)c1=O` (stereo not given): the compound was classed as inactive.

`Clc1ccc(CONc2ncnc3nonc23)c(Cl)c1`: the call was inactive. As for `CCCCCCCCn1ccc(=N)cc1`, the entry is “inactive”; as for `O=C(On1c(-c2ccccc2)nc2ccccc2c1=O)c1ccco1`, “inactive”. The entry for `O=c1c2ccccc2nc(-c2ccoc2)n1CCc1ccccc1` is “inactive”; for `CCC(O)CNc1nc(SC)nc2sc3c(c12)CCN(C)C3` (stereo not given) it is “inactive”; for `CN1C(=O)C2(Nc3ccccc3-c3nc4ccccc4n32)c2ccccc21` (stereo not given) it is “inactive”. Regarding `O=C(N/N=C\c1cccc([N+](=O)[O-])c1O)C1COc2ccccc2O1` (stereo not given), the call was inactive. The entry for `CCCCCN1C(=O)/C(=C/c2c(N3CCc4ccccc4C3)nc3ccccn3c2=O)SC1=S` is “inactive”; for `Cn1cc(C(=O)N/N=C/C(Br)=C/c2ccccc2)ccc1=O` it is “inactive”. Consider `C/C(=N\NC(=O)c1c(Br)c(C)nn1C)c1ccc(NC(=O)c2ccoc2C)cc1`, for which the compound was classed as inactive. With `COc1cccc2cc(C(=O)Nc3ccccc3C)/c(=N/O)oc12`, the outcome was inactive. For `CCN(CC)Cc1c(C(=O)N/N=C/c2cccs2)nnn1-c1nonc1N`, the call was inactive. As for `Clc1ccc(N/N=C/c2cccs2)nn1`, the entry is “inactive”; as for `Cc1ccnc(NC(=O)CCC(=O)N(CC(=O)NC2CCCCC2)C2CCCC2)c1`, “inactive”.

As for `COC(=O)C1C(=O)C2=C(CC1C)Nc1ccccc1NC2c1ccc(C)s1` (stereo not given), the compound was classed as inactive.

As for `CC(C(=O)NC1CCCCC1)N1CCN(C)CC1` (stereo not given), the result was inactive. The entry for `CN(C)c1nnnn1-c1ccc(Oc2ccccc2)cc1` is “inactive”.

Regarding `COC(=O)c1sccc1NC(=S)NCc1ccc(Cl)cc1`, the compound was called inactive.

In the case of `CC1CCN(C(=O)CSc2nnc(Cc3cc(=O)[nH]c(=O)[nH]3)n2-c2ccc(Cl)cc2)CC1`, the compound was classed as inactive.

In the case of `Cn1nnnc1SCC(=O)Nc1ccccc1-c1ccccc1`, the result was inactive. As for `CCOc1cc(S(=O)(=O)N2CCN(CC)CC2)ccc1Cl`, the entry is “inactive”. As for `Cc1cc(C)n2nc(SCn3nnc4ccccc4c3=O)nc2n1`, the entry is “inactive”; as for `Cc1ccc2cc(CN(Cc3ccc(F)cc3)Cc3nnnn3C3CCCC3)c(=O)[nH]c2c1`, “inactive”.

As for `CCCCCCNC1=NCCS1`, the compound was called inactive. As for `CCCCCCCCC1=NCCc2c1[nH]c1ccccc21`, the entry is “inactive”.

For the compound `CN(C)CCSc1nnc2[nH]c3ccccc3c2n1`, the outcome was inactive. As for `COc1ccc(-n2ncc3c(NCc4ccccn4)ncnc32)cc1`, the entry is “inactive”. As for `CC1=C([N+](=O)[O-])C(c2cccc(Br)c2)C2=C(N1)c1ccccc1C2=O` (stereo not given), the entry is “inactive”. The entry for `O=C(O)C1Cc2ccccc2CN1S(=O)(=O)c1ccc2ccccc2c1` (stereo not given) is “inactive”; for `CC(=O)c1c(C)[nH]c(C(=O)CSc2nnc(-c3ccc(Cl)cc3)n2CC2CCCO2)c1C` (stereo not given) it is “inactive”; for `O=C(CSc1nc2ncc(Cl)cc2[nH]1)NCC(=O)Nc1ccc(F)c(F)c1F` it is “inactive”.

As for `CC1(C)CC(N2CCN(c3ccccc3)CC2)=CC(=[N+]2CCCC2)C1`, the compound was called inactive. The entry for `CCCCCCC(=O)N(O)C1CC(=O)N(Cc2ccccc2)C1=O` (stereo not given) is “inactive”. The entry for `Cc1ccc(OCC(O)Cn2c(N)nc3c2c(=O)n(C)c(=O)n3C)cc1` (stereo not given) is “inactive”; for `C=CCn1c(C)c(C(C)=O)c(N2CCCC2)nc1=S` it is “inactive”. As for `CCOC(=O)C1=C(C(C)=O)C(c2cccnc2)C(C#N)=C(N)O1` (stereo not given), the entry is “inactive”; as for `COc1ccc(CN2CCSCC2)cc1C`, “inactive”. With `Cc1ccc(NC(=O)CN(C)C(=O)Cn2ccsc2=N)cc1`, the result was inactive. The entry for `CC(C)NC(=O)c1cc(-c2ccc(Br)cc2)on1` is “inactive”; for `Cc1ccccc1-c1ncc(CN2CCN(C3CCCC3)C(CCO)C2)cn1` (stereo not given) it is “inactive”. The entry for `Nc1nc2n(n1)C(c1ccco1)CC(c1ccc(Cl)c(Cl)c1)N2` (stereo not given) is “inactive”. The entry for `CCN(CC)CCNC(=O)c1cccc(NC(=O)C(=O)c2cc(Br)ccc2NC(C)=O)c1` is “inactive”; for `CC(=O)Nc1cc(-c2ccc(Cl)cc2)[nH]n1` it is “inactive”. On to `COc1ccc(NS(=O)(=O)c2cccc(NC(=O)c3ccccn3)c2)cc1`, for which the compound was called inactive.

For `O=C(NC(=C(Cl)Cl)S(=O)(=O)c1ccc(Cl)cc1)c1ccccc1`, the compound was called inactive.

As to `CCCCCCCCCCCCC/C=C/[C@@H](O)[C@@H](N)CO`, the compound was called inactive.

On to `COc1ccc(OC)c(S(=O)(=O)N2CCC(C(=O)NCCc3ccc(OC)c(OC)c3)CC2)c1`, for which the outcome was inactive.

As for `Cc1nnc(SCc2cnc(-c3ccc(C(C)C)cc3)s2)n1C`, the call was inactive. The entry for `O=C(C[n+]1cc(-c2ccccc2)n2c1CCC2)c1cccs1` is “inactive”. The entry for `Cc1ccc(-n2c(Cc3noc4ccccc34)n[nH]c2=S)cc1` is “inactive”; for `CCc1nnc(NS(=O)(=O)c2ccc(NC(=S)NC(=O)/C=C/c3ccc([N+](=O)[O-])cc3)cc2)s1` it is “inactive”; for `CCN(CC)CCCNC(=O)c1c(O)c2c([nH]c1=O)CCCC2` it is “inactive”. In the case of `CCSc1nc(C)cc(C)c1S(=O)(=O)c1ccccc1C`, the compound was classed as inactive. The entry for `O=c1ccn(CCc2c[nH]c3ccccc23)c2c1CCCC2` is “inactive”. The entry for `Nc1cccc2c(=O)c3ccccc3[nH]c12` is “inactive”. Consider `Cc1[nH]c2ccccc2c1/C=C/c1nc2ccccc2c(=O)[nH]1`, for which the outcome was inactive. As to `Cc1ccc2[nH]c(C(=O)O)c(NC(=O)CN3CCN(c4cccc(C)c4C)CC3)c2c1`, the call was inactive. The entry for `CC1CCC[C@H](O)CCCCCc2cc(O)cc(O)c2C(=O)O1` (stereo not given in full) is “inactive”; for `O=C(O)c1ccc(S(=O)(=O)NC2CC2)cc1` it is “inactive”; for `c1cc2c(cc1C1CCCCC1)c1c3n2CCN=C3CCC1` it is “inactive”.

For the compound `CC1(C)CC(=O)C(C=NCC2CCN(C(=O)Cc3ccccc3)CC2)=C(O)C1`, the compound was classed as inactive.
